Publication PMC9911399, “Two distinct binding modes provide the RNA-binding protein RbFox with extraordinary sequence specificity”
Substitutions are numbered along the chain they refer to; changes in the protein carry UniProt numbers. In all, about 16,000 sequences were measured (“ka relative to ugcaugu”: median about 0.096, highest 2% from about 0.35 on). For the sample, the highest values were picked, then their nearest neighbours and some sequences at random.

B1: CAUAUAU (DNA:RNA)
RNA: GGGAGACCGGAAUUCAGAUUGUCCCAUAUAUUUAAAUCCCGUCGUAGCCACCA
DNA 1: CAATCTGAATTCCGGTCTCCC
DNA 2: TGGTGGCTACGACGGGATT
B2: CGAAACU (DNA:RNA)
RNA: B1 RNA with A26G, U27A, U29A, A30C
DNA 1: CAATCTGAATTCCGGTCTCCC
DNA 2: TGGTGGCTACGACGGGATT
B3: GAGAGCA (DNA:RNA)
RNA: B1 RNA with C25G, U27G, U29G, A30C, U31A
DNA 1: CAATCTGAATTCCGGTCTCCC
DNA 2: TGGTGGCTACGACGGGATT
B4: ACGAAUG (DNA:RNA)
RNA: B1 RNA with C25A, A26C, U27G, U29A, A30U, U31G
DNA 1: CAATCTGAATTCCGGTCTCCC
DNA 2: TGGTGGCTACGACGGGATT
B5: ACGAUUG (DNA:RNA)
RNA: B1 RNA with C25A, A26C, U27G, A30U, U31G
DNA 1: CAATCTGAATTCCGGTCTCCC
DNA 2: TGGTGGCTACGACGGGATT
B6: GUAAAUG (DNA:RNA)
RNA: B1 RNA with C25G, A26U, U27A, U29A, A30U, U31G
DNA 1: CAATCTGAATTCCGGTCTCCC
DNA 2: TGGTGGCTACGACGGGATT
B7: CGGAAUG (DNA:RNA)
RNA: B1 RNA with A26G, U27G, U29A, A30U, U31G
DNA 1: CAATCTGAATTCCGGTCTCCC
DNA 2: TGGTGGCTACGACGGGATT
B8: ACGAAUC (DNA:RNA)
RNA: B1 RNA with C25A, A26C, U27G, U29A, A30U, U31C
DNA 1: CAATCTGAATTCCGGTCTCCC
DNA 2: TGGTGGCTACGACGGGATT
B9: GAGAUUG (DNA:RNA)
RNA: B1 RNA with C25G, U27G, A30U, U31G
DNA 1: CAATCTGAATTCCGGTCTCCC
DNA 2: TGGTGGCTACGACGGGATT
B10: GAGCAUC (DNA:RNA)
RNA: B1 RNA with C25G, U27G, A28C, U29A, A30U, U31C
DNA 1: CAATCTGAATTCCGGTCTCCC
DNA 2: TGGTGGCTACGACGGGATT
B11: CUAAAUG (DNA:RNA)
RNA: B1 RNA with A26U, U27A, U29A, A30U, U31G
DNA 1: CAATCTGAATTCCGGTCTCCC
DNA 2: TGGTGGCTACGACGGGATT
B12: GAGAAUG (DNA:RNA)
RNA: B1 RNA with C25G, U27G, U29A, A30U, U31G
DNA 1: CAATCTGAATTCCGGTCTCCC
DNA 2: TGGTGGCTACGACGGGATT
B13: GAGCAUG (DNA:RNA)
RNA: B1 RNA with C25G, U27G, A28C, U29A, A30U, U31G
DNA 1: CAATCTGAATTCCGGTCTCCC
DNA 2: TGGTGGCTACGACGGGATT
B14: GAGACCG (DNA:RNA)
RNA: B1 RNA with C25G, U27G, U29C, A30C, U31G
DNA 1: CAATCTGAATTCCGGTCTCCC
DNA 2: TGGTGGCTACGACGGGATT
B15: CUAUAAG (DNA:RNA)
RNA: B1 RNA with A26U, U27A, A28U, U29A, U31G
DNA 1: CAATCTGAATTCCGGTCTCCC
DNA 2: TGGTGGCTACGACGGGATT
B16: GUCAGCC (DNA:RNA)
RNA: B1 RNA with C25G, A26U, U27C, U29G, A30C, U31C
DNA 1: CAATCTGAATTCCGGTCTCCC
DNA 2: TGGTGGCTACGACGGGATT
B17: GCACGGU (DNA:RNA)
RNA: B1 RNA with C25G, A26C, U27A, A28C, U29G, A30G
DNA 1: CAATCTGAATTCCGGTCTCCC
DNA 2: TGGTGGCTACGACGGGATT
B18: CUAAUAG (DNA:RNA)
RNA: B1 RNA with A26U, U27A, U31G
DNA 1: CAATCTGAATTCCGGTCTCCC
DNA 2: TGGTGGCTACGACGGGATT
B19: UCCGCGC (DNA:RNA)
RNA: GGGAGACCGGAAUUCAGAUUGUCCUCCGCGCUUAAAUCCCGUCGUAGCCACCA
DNA 1: CAATCTGAATTCCGGTCTCCC
DNA 2: TGGTGGCTACGACGGGATT
B20: CCCAGAA (DNA:RNA)
RNA: B1 RNA with A26C, U27C, U29G, U31A
DNA 1: CAATCTGAATTCCGGTCTCCC
DNA 2: TGGTGGCTACGACGGGATT
B21: CAGAAUG (DNA:RNA)
RNA: B1 RNA with U27G, U29A, A30U, U31G
DNA 1: CAATCTGAATTCCGGTCTCCC
DNA 2: TGGTGGCTACGACGGGATT
B22: CAGAUUG (DNA:RNA)
RNA: B1 RNA with U27G, A30U, U31G
DNA 1: CAATCTGAATTCCGGTCTCCC
DNA 2: TGGTGGCTACGACGGGATT
B23: UAGAAUG (DNA:RNA)
RNA: B1 RNA with C25U, U27G, U29A, A30U, U31G
DNA 1: CAATCTGAATTCCGGTCTCCC
DNA 2: TGGTGGCTACGACGGGATT
B24: UAGAUUG (DNA:RNA)
RNA: B1 RNA with C25U, U27G, A30U, U31G
DNA 1: CAATCTGAATTCCGGTCTCCC
DNA 2: TGGTGGCTACGACGGGATT
B25: UAGAAUC (DNA:RNA)
RNA: B1 RNA with C25U, U27G, U29A, A30U, U31C
DNA 1: CAATCTGAATTCCGGTCTCCC
DNA 2: TGGTGGCTACGACGGGATT
B26: GAGCACA (DNA:RNA)
RNA: B1 RNA with C25G, U27G, A28C, U29A, A30C, U31A
DNA 1: CAATCTGAATTCCGGTCTCCC
DNA 2: TGGTGGCTACGACGGGATT
B27: UGGCUAC (DNA:RNA)
RNA: B1 RNA with C25U, A26G, U27G, A28C, U31C
DNA 1: CAATCTGAATTCCGGTCTCCC
DNA 2: TGGTGGCTACGACGGGATT
B28: UGGCCCU (DNA:RNA)
RNA: B19 RNA with C26G, C27G, G28C, G30C, C31U
DNA 1: CAATCTGAATTCCGGTCTCCC
DNA 2: TGGTGGCTACGACGGGATT
B29: ACCAGUC (DNA:RNA)
RNA: B19 RNA with U25A, G28A, C29G, G30U
DNA 1: CAATCTGAATTCCGGTCTCCC
DNA 2: TGGTGGCTACGACGGGATT
B30: AGUCGUC (DNA:RNA)
RNA: B1 RNA with C25A, A26G, A28C, U29G, A30U, U31C
DNA 1: CAATCTGAATTCCGGTCTCCC
DNA 2: TGGTGGCTACGACGGGATT
B31: CGUCGUC (DNA:RNA)
RNA: B1 RNA with A26G, A28C, U29G, A30U, U31C
DNA 1: CAATCTGAATTCCGGTCTCCC
DNA 2: TGGTGGCTACGACGGGATT
B32: CACCGUC (DNA:RNA)
RNA: B1 RNA with U27C, A28C, U29G, A30U, U31C
DNA 1: CAATCTGAATTCCGGTCTCCC
DNA 2: TGGTGGCTACGACGGGATT
B33: GUUGGUC (DNA:RNA)
RNA: B19 RNA with U25G, C26U, C27U, C29G, G30U
DNA 1: CAATCTGAATTCCGGTCTCCC
DNA 2: TGGTGGCTACGACGGGATT
B34: CGUCUUG (DNA:RNA)
RNA: B1 RNA with A26G, A28C, A30U, U31G
DNA 1: CAATCTGAATTCCGGTCTCCC
DNA 2: TGGTGGCTACGACGGGATT
B35: AGUCUUG (DNA:RNA)
RNA: B1 RNA with C25A, A26G, A28C, A30U, U31G
DNA 1: CAATCTGAATTCCGGTCTCCC
DNA 2: TGGTGGCTACGACGGGATT
B36: GGUCGUC (DNA:RNA)
RNA: B1 RNA with C25G, A26G, A28C, U29G, A30U, U31C
DNA 1: CAATCTGAATTCCGGTCTCCC
DNA 2: TGGTGGCTACGACGGGATT
B37: GUCGGUC (DNA:RNA)
RNA: B19 RNA with U25G, C26U, C29G, G30U
DNA 1: CAATCTGAATTCCGGTCTCCC
DNA 2: TGGTGGCTACGACGGGATT
B38: GGAUUGG (DNA:RNA)
RNA: B1 RNA with C25G, A26G, U27A, A28U, A30G, U31G
DNA 1: CAATCTGAATTCCGGTCTCCC
DNA 2: TGGTGGCTACGACGGGATT
B39: GUCUUGG (DNA:RNA)
RNA: B19 RNA with U25G, C26U, G28U, C29U, C31G
DNA 1: CAATCTGAATTCCGGTCTCCC
DNA 2: TGGTGGCTACGACGGGATT
B40: GGUCUUG (DNA:RNA)
RNA: B1 RNA with C25G, A26G, A28C, A30U, U31G
DNA 1: CAATCTGAATTCCGGTCTCCC
DNA 2: TGGTGGCTACGACGGGATT

molecular target: T1, RBFOX1 RRM RbFoxmut (Fox-RRM*) (Homo sapiens, UniProt Q9NWB1 109-208, R118D;E147R;N151S;E152T); assay: EMSA; HiTS-Eq, 1 nM pool, 10 min; buffer printed only for the single-RNA assays: 10 mM Tris pH 7.5, 150 mM NaCl, 3.4 mM EDTA, 0.001% NP-40, 30 C; settings: tags: His6 N-terminal (pET28a); label: 5' 32P
T1 sequence: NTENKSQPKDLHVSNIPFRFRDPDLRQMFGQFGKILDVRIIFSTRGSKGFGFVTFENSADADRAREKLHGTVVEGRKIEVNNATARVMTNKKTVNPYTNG
Method in brief: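 A pool of RNA with 7 randomized nucleotides, 5′-radiolabelled and with DNA-annealed flanks, was equilibrated at 1 nM for 10 min in 50 µL with purified RbFox RRM, wild type or mutant, across increasing protein concentrations. Free RNA was separated by 8% native PAGE, excised, reverse-transcribed, barcoded by PCR and sequenced. Relative association constants were obtained from read-count changes of each RNA species versus the control reaction and normalised to the cognate motif.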

Compared with B1, B2 is lower in binding signal: 0.114 KA relative to UGCAUGU for the first, 0.0571 KA relative to UGCAUGU for the second.

First: B3
Second: B4
The binding signal of the first is lower: 0.151 KA relative to UGCAUGU for the first, 1.2 KA relative to UGCAUGU for the second.

First: B5
Second: B6
The binding signal of the first is higher: 0.234 KA relative to UGCAUGU for the first, 0.125 KA relative to UGCAUGU for the second.

Compared with B7, B8 is lower in binding signal: 1.43 KA relative to UGCAUGU for the first, 0.283 KA relative to UGCAUGU for the second.

Compared with B9, B10 is lower in binding signal: 0.314 KA relative to UGCAUGU for the first, 0.278 KA relative to UGCAUGU for the second.

Compared with B11, B12 is higher in binding signal: 0.0852 KA relative to UGCAUGU for the first, 1.5 KA relative to UGCAUGU for the second.

First: B13
Second: B14
The binding signal of the first is higher: 1.12 KA relative to UGCAUGU for the first, 0.0845 KA relative to UGCAUGU for the second.

Compared with B15, B16 is lower in binding signal: 0.0991 KA relative to UGCAUGU for the first, 0.0902 KA relative to UGCAUGU for the second.

First: B17
Second: B18
The binding signal of the first is higher: 0.289 KA relative to UGCAUGU for the first, 0.0844 KA relative to UGCAUGU for the second.

First: B19
Second: B20
The binding signal of the first is higher: 0.0955 KA relative to UGCAUGU for the first, 0.0718 KA relative to UGCAUGU for the second.

First: B21
Second: B22
The binding signal of the first is higher: 1.17 KA relative to UGCAUGU for the first, 0.225 KA relative to UGCAUGU for the second.

First: B23
Second: B24
The binding signal of the first is higher: 0.953 KA relative to UGCAUGU for the first, 0.194 KA relative to UGCAUGU for the second.

Compared with B25, B26 is lower in binding signal: 0.125 KA relative to UGCAUGU for the first, 0.0821 KA relative to UGCAUGU for the second.

Compared with B27, B28 is lower in binding signal: 0.0987 KA relative to UGCAUGU for the first, 0.0838 KA relative to UGCAUGU for the second.

First: B29
Second: B30
The binding signal of the first is lower: 0.063 KA relative to UGCAUGU for the first, 0.117 KA relative to UGCAUGU for the second.

First: B31
Second: B32
The binding signal of the first is higher: 0.186 KA relative to UGCAUGU for the first, 0.0639 KA relative to UGCAUGU for the second.

Compared with B33, B34 is higher in binding signal: 0.164 KA relative to UGCAUGU for the first, 0.615 KA relative to UGCAUGU for the second.

First: B35
Second: B36
The binding signal of the first is higher: 0.459 KA relative to UGCAUGU for the first, 0.159 KA relative to UGCAUGU for the second.

Compared with B37, B38 is higher in binding signal: 0.171 KA relative to UGCAUGU for the first, 0.219 KA relative to UGCAUGU for the second.

Compared with B39, B40 is lower in binding signal: 0.403 KA relative to UGCAUGU for the first, 0.368 KA relative to UGCAUGU for the second.
